Values joined by “and” are separate entries in the source; they are usually repeats but may differ in a detail not shown here. Equal entries are not always repeated. Records with an inconclusive call do not appear. Some compounds were tested as several samples or in several runs, with calls that do not always agree. Active and inactive are the calls of the source. Rule for the calls, unless noted: active = hit-call score of the fitted dose curve at least 0.9, where 1 is the maximum; inconclusive = response in the unintended direction; inactive = score below 0.9.
Tests used:
[1] = BSK_3C_VCAM1: BioMAP Diversity Plus: 3C Assay for Vascular cell adhesion molecule 1 (VCAM1) Biomarker Activity (AID 2282999; active = hit-call score of the fitted dose curve at least 0.9, where 1 is the maximum; inactive = score below 0.9); conditions: BioMAP 3C HUVEC, VCAM1 ELISA, cytokine-stimulated; actives raise or lower the signal
Method in brief: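 HUVEC primary cells, 24 h compound exposure; VCAM-1 by ELISA; gain/loss of signal fitted bidirectionally vs DMSO baseline.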

[2] = BSK_4H_Eotaxin3: BioMAP Diversity Plus: 4H Assay for Eotaxin 3 Biomarker Activity (AID 2283000; active = hit-call score of the fitted dose curve at least 0.9, where 1 is the maximum; inactive = score below 0.9); conditions: primary human endothelial cells (HUVEC); actives raise or lower the signal
Method in brief: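 Chemicals were added to human umbilical vein endothelium cultures, and Eotaxin-3 was quantified by ELISA at 24 h. Values were derived by bidirectional fitting with DMSO serving as negative control and activity baseline.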

[3] = read-out: Intercellular Adhesion Molecule 1 (ICAM1), ICAM1 (gene 3383); assay: BSK_3C_ICAM1: BioMAP Diversity Plus: 3C Assay for Intercellular Adhesion Molecule 1 (ICAM1) Biomarker Activity (AID 2283003; active = hit-call score of the fitted dose curve at least 0.9, where 1 is the maximum; inactive = score below 0.9); conditions: primary human endothelial cells (HUVEC); actives raise or lower the signal
Method in brief: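 Using DMSO as baseline, bidirectional curve fitting was applied to ICAM-1 ELISA signals from HUVEC in the 3C system, measured 24 h after compound addition.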

[4] = molecular target: human Retinoic Acid Receptor beta (RARb), RARB (gene 5915) (UniProt P10826); assay: ATG_RARb_TRANS: Attagene TRANS-FACTORIAL HepG2 Assay for human Retinoic Acid Receptor beta (AID 2283004)
Method in brief: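 Transient transfection of HepG2 with multiple reporter units → chemical dosing, 24 h → total RNA isolation → RT with oligo(dT) → reporter-specific PCR, 6-FAM primer extension, HpaI digest → capillary electrophoresis. Positive direction vs DMSO control.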

[5] = BSK_3C_Proliferation: Cell Proliferation Assessment in the BioMAP Diversity Plus: 3C Assay (AID 2283006; active = hit-call score of the fitted dose curve at least 0.9, where 1 is the maximum; inactive = score below 0.9;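 for AC50: potency may reflect either rise or fall in cell number versus DMSO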); conditions: primary human endothelial cells (HUVEC)
Method in brief: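 Measured here: sulforhodamine B (0.1%) staining of TCA-fixed sub-confluent umbilical vein endothelial cultures 48 h post-dosing, absorbance 560 nm. DMSO served as negative control and baseline; both signal gain and loss were modelled.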

[6] = molecular target: Peroxisome proliferator-activated receptor gamma (Homo sapiens) (UniProt P37231); assay: ATG_PPARg_TRANS: Attagene TRANS-FACTORIAL HepG2 Assay for human Peroxisome Proliferator-activated Receptor-gamma (PPARg) (AID 2283007)
Method in brief: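 After 24 h of chemical exposure, transfected HepG2 cells carrying PPARγ-Gal4 chimera reporter constructs are lysed for RNA. Reporter transcripts are measured by RT-PCR and capillary electrophoresis with fluorescent labelling, and gain of signal is fitted versus DMSO.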

[7] = molecular target: human RAR-related Orphan Receptor gamma (RORg), RORC (gene 6097) (UniProt P51449); assay: ATG_RORg_TRANS: Attagene TRANS-FACTORIAL HepG2 Assay for human RAR-related Orphan Receptor gamma (RORg) (AID 2283011)
Method in brief: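 First, HepG2 liver cells were transfected with GAL4-UAS-driven reporter constructs and the RORg-Gal4 fusion. Next, they were treated with chemical for 24 h. Finally, reporter mRNA was quantified by RT-PCR and capillary electrophoresis, with upward activity fitted against DMSO.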

[8] = molecular target: Retinoic acid receptor RXR-alpha (Homo sapiens) (UniProt P19793); assay: ATG_RXRa_TRANS: Attagene TRANS-FACTORIAL HepG2 Assay for human Retinoid X Receptor alpha (RXRa) (AID 2283012)
Method in brief: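 Chimeric NR-GAL4 trans-activation in HepG2, 24 h treatment; reporter transcripts quantified by fluorescence on capillary electrophoresis, analysed for upward change from DMSO.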

[9] = molecular target: human Retinoid X Receptor beta (RXRb), RXRB (gene 6257) (UniProt P28702); assay: ATG_RXRb_TRANS: Attagene TRANS-FACTORIAL HepG2 Assay for human Retinoid X Receptor beta (RXRb) (AID 2283013)
Method in brief: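 After a 24 h incubation with test chemical, transfected HepG2 cells carrying NR-Gal4 fusions and GAL4-UAS reporter transcription units yield RNA whose reporter cDNA is FAM-labelled, HpaI-cut and sized by capillary electrophoresis; increases over DMSO are scored.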

[10] = read-out: E-selectin (Homo sapiens) (UniProt P16581); assay: BSK_3C_Eselectin: BioMAP Diversity Plus: 3C Assay for Eselectin Biomarker Activity (AID 2283015; active = hit-call score of the fitted dose curve at least 0.9, where 1 is the maximum; inactive = score below 0.9); conditions: primary human endothelial cells (HUVEC); actives raise or lower the signal
Method in brief: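 ELISA read-out of E-selectin on endothelial monolayers after 24 h chemical treatment. Human umbilical vein primary cells served as the system, with DMSO defining baseline activity for bidirectional fitting.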

[11] = read-out: Interleukin-1 alpha (IL1a), IL1A (gene 3552); assay: BSK_BE3C_IL1a: BioMAP Diversity Plus: BE3C Assay for Interleukin-1 alpha (IL1a) Biomarker Activity (AID 2283016; active = hit-call score of the fitted dose curve at least 0.9, where 1 is the maximum; inactive = score below 0.9); conditions: primary human bronchial epithelial cells; actives raise or lower the signal
Method in brief: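 Measured in human lung primary bronchial epithelial cells: IL-1a by ELISA at 24 h after dosing, with bidirectional fitting against DMSO.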

[12] = read-out: Monocyte Chemoattractant Protein-1 (MCP1), CCL2 (gene 6347); assay: BSK_4H_MCP1: BioMAP Diversity Plus: 4H Assay for Monocyte Chemoattractant Protein-1 (MCP1) Biomarker Activity (AID 2283018; active = hit-call score of the fitted dose curve at least 0.9, where 1 is the maximum; inactive = score below 0.9); conditions: primary human endothelial cells (HUVEC); actives raise or lower the signal
Method in brief: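 Primary human umbilical vein endothelium is exposed to chemical for 24 h before MCP-1 is assayed by ELISA. Concentration-response fitted bidirectionally relative to DMSO.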

[13] = molecular target: human Peroxisome Proliferator-activated Receptor delta (PPARd), PPARD (gene 5467) (UniProt Q03181); assay: ATG_PPARd_TRANS: Attagene TRANS-FACTORIAL HepG2 Assay for human Peroxisome Proliferator-activated Receptor delta (PPARd) (AID 2283002)
Method in brief: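 Fluorescence from capillary electrophoresis of labelled RT-PCR reporter fragments gives the signal; DMSO sets baseline. Cells: HepG2 transiently carrying GAL4-UAS reporter units plus chimeric nuclear receptor-Gal4 proteins, exposed to chemicals for 24 h.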

[14] = molecular target: human Retinoic Acid Receptor gamma (RARg), RARG (gene 5916) (UniProt P13631); assay: ATG_RARg_TRANS: Attagene TRANS-FACTORIAL HepG2 Assay for human Retinoic Acid Receptor gamma (RARg) (AID 2283009)
Method in brief: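 Gain-of-signal relative to DMSO is reported from fluorescent capillary electrophoresis of RT-PCR reporter products. These came from HepG2 cells expressing transfected RARg-GAL4 chimeras with UAS reporters, harvested 24 h after dosing.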

[15] = molecular target: human Peroxisome Proliferator-activated Receptor alpha (PPARa), PPARA (gene 5465) (UniProt Q07869); assay: ATG_PPARa_TRANS: Attagene TRANS-FACTORIAL HepG2 Assay for human Peroxisome Proliferator-activated Receptor alpha (PPARa) (AID 2283001)
Method in brief: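 Transient HepG2 transfection, GAL4-UAS reporters, NR-Gal4 chimeras; 24 h compound exposure. Readout: reporter transcripts by RT-PCR, 6-FAM primer extension, HpaI digest, capillary electrophoresis. Positive direction vs DMSO baseline.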

[16] = molecular target: Nuclear receptor subfamily 1 group I member 2 (Homo sapiens) (UniProt O75469); assay: ATG_PXR_TRANS: Attagene TRANS-FACTORIAL HepG2 Assay for human Pregnane X Receptor (PXR) (AID 2283008)
Method in brief: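 HepG2 transfected (FuGene 6) with GAL4-UAS reporter units + PXR-Gal4 chimera; dosed 24 h. Total RNA → oligo(dT) RT → PCR → 6-FAM primer extension → HpaI cut → CE. Gain-of-signal vs DMSO.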

[17] = molecular target: human Thyroid Receptor alpha (THRa1), THRA (gene 7067) (UniProt P10827); assay: ATG_THRa1_TRANS: Attagene TRANS-FACTORIAL HepG2 Assay for human Thyroid Receptor alpha (THRa1) (AID 2283014)
Method in brief: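 Reporter transcript induction, read by capillary electrophoresis of 6-FAM-labelled RT-PCR products, reflects activity of a transfected THRa1-Gal4 fusion in HepG2 liver cells. Cells were dosed for 24 h; activity was fitted in the positive direction against DMSO.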

[18] = read-out: Monocyte Chemoattractant Protein-1 (MCP1), CCL2 (gene 6347); assay: BSK_3C_MCP1: BioMAP Diversity Plus: 3C Assay for Monocyte Chemoattractant Protein-1 (MCP1) Biomarker Activity (AID 2283017; active = hit-call score of the fitted dose curve at least 0.9, where 1 is the maximum; inactive = score below 0.9); conditions: primary human endothelial cells (HUVEC); actives raise or lower the signal
Method in brief: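 ELISA read-out of MCP-1 from human umbilical vein endothelial cell cultures harvested 24 h post-dosing. Gain or loss of signal was fitted relative to DMSO.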

[19] = molecular target: Retinoic acid receptor alpha (Homo sapiens) (UniProt P10276); assay: ATG_RARa_TRANS: Attagene TRANS-FACTORIAL HepG2 Assay for human Retinoic Acid Receptor alpha (RARa) (AID 2283005)
Method in brief: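 HepG2 transiently transfected with multiplex GAL4-UAS reporter units including a human RARa–GAL4 chimera; 24 h compound exposure. Reporter mRNA quantified by RT-PCR, 6-FAM labeling and capillary electrophoresis; gain of signal versus DMSO.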

[20] = molecular target: human RAR-related Orphan Receptor beta (RORb), RORB (gene 6096) (UniProt Q92753); assay: ATG_RORb_TRANS: Attagene TRANS-FACTORIAL HepG2 Assay for human RAR-related Orphan Receptor beta (RORb) (AID 2283010)
Method in brief: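 Multiplexed transcription-factor reporter assay: HepG2 cells transiently carrying NR-Gal4/GAL4-UAS constructs, 24 h treatment, mRNA quantified by RT-PCR plus capillary electrophoresis fluorescence; activity scored as induction over DMSO.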

Measured: AC50

human RAR-related Orphan Receptor beta (RORb), RORB (gene 6096), sequence (Q92753 whole entry, looked up, the tested form may be a part): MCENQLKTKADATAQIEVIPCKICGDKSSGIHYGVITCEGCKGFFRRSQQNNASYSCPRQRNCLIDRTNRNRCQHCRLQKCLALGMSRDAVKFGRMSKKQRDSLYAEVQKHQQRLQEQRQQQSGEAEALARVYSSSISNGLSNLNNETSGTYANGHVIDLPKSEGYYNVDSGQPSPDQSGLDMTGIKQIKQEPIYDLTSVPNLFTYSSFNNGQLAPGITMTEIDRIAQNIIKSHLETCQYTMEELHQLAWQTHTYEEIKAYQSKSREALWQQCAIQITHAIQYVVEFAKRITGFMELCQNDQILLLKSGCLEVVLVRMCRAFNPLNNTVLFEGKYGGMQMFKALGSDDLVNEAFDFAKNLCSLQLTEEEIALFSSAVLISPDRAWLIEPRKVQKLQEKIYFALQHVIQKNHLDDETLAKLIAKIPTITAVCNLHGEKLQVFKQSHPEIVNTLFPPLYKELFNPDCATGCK
Retinoic acid receptor alpha (Homo sapiens), sequence (P10276 whole entry, looked up, the tested form may be a part): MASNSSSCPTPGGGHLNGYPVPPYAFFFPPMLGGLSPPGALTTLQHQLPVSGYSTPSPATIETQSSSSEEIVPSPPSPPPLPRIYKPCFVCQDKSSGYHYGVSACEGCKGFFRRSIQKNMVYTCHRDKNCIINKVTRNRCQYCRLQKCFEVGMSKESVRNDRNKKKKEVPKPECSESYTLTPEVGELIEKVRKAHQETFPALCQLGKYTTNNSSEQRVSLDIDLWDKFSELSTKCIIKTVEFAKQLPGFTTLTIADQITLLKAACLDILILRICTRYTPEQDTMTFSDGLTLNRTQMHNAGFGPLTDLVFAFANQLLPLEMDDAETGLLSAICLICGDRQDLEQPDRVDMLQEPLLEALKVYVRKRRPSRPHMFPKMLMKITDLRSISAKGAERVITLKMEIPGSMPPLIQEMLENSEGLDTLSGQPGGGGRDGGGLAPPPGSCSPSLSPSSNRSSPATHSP
human Thyroid Receptor alpha (THRa1), THRA (gene 7067), sequence (P10827 whole entry, looked up, the tested form may be a part): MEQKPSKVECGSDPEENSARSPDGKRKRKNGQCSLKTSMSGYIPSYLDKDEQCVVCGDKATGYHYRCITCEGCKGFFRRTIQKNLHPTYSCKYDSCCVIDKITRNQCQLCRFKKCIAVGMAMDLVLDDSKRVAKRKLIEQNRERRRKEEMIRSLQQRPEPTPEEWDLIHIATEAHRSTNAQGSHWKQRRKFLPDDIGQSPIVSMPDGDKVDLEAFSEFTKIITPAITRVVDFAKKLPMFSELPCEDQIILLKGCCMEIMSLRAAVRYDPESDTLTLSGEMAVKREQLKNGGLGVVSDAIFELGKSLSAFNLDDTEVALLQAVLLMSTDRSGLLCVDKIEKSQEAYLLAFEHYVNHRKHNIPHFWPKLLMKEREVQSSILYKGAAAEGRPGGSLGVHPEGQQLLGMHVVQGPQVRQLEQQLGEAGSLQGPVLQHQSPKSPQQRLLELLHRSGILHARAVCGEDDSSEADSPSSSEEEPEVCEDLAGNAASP
human Retinoid X Receptor beta (RXRb), RXRB (gene 6257), sequence (P28702 whole entry, looked up, the tested form may be a part): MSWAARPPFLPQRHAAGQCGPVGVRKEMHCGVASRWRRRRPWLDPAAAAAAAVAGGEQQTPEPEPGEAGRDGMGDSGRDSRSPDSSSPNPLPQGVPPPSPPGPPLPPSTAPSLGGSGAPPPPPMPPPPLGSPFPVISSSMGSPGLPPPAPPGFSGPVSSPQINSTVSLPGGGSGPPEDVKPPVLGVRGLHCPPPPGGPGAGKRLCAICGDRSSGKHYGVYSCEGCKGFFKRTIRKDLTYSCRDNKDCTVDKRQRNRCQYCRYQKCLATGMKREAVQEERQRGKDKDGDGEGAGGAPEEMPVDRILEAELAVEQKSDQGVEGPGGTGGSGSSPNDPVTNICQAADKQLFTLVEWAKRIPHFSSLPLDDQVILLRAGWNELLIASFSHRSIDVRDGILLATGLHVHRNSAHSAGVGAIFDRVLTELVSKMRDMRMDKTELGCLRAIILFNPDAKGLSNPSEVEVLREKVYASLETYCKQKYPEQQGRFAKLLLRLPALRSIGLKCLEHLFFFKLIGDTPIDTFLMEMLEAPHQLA
human Peroxisome Proliferator-activated Receptor delta (PPARd), PPARD (gene 5467), sequence (Q03181 whole entry, looked up, the tested form may be a part): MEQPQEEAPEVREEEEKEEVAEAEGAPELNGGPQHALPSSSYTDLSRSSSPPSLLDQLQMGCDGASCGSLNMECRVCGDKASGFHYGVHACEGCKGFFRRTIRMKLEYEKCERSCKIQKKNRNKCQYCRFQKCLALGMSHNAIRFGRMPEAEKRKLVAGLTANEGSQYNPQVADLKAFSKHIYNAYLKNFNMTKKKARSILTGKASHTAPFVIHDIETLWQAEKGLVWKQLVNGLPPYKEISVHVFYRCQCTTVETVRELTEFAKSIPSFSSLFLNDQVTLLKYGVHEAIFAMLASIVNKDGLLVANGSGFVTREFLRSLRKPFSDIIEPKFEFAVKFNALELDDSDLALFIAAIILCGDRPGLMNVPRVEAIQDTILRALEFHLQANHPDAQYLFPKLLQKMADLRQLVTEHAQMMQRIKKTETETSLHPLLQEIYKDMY
Retinoic acid receptor RXR-alpha (Homo sapiens), sequence (P19793 whole entry, looked up, the tested form may be a part): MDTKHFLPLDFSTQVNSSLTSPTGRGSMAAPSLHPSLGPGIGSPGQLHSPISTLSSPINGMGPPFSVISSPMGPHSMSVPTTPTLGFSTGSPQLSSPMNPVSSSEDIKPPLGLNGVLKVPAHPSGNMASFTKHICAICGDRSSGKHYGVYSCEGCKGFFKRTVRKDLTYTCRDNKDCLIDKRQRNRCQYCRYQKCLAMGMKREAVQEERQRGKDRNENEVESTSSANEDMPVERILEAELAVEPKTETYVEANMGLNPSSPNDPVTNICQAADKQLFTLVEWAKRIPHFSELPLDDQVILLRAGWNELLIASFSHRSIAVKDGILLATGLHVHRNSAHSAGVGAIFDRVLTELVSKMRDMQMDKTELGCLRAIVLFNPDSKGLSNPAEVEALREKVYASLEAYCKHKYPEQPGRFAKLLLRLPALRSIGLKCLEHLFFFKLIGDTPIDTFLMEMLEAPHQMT
Peroxisome proliferator-activated receptor gamma (Homo sapiens), sequence (P37231 whole entry, looked up, the tested form may be a part): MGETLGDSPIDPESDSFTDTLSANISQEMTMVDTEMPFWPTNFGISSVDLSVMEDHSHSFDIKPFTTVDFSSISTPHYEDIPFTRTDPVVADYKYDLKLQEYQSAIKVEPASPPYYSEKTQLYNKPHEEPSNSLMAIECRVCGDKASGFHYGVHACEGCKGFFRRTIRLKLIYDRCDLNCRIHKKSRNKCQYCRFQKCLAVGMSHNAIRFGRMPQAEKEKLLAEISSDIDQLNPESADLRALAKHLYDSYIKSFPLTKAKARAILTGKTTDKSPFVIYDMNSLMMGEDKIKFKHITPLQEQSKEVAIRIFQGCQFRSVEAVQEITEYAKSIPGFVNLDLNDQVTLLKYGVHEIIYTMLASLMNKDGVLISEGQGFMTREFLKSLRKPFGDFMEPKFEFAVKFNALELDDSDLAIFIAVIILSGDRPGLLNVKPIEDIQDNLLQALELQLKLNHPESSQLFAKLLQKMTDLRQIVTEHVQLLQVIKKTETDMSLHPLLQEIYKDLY
human RAR-related Orphan Receptor gamma (RORg), RORC (gene 6097), sequence (P51449 whole entry, looked up, the tested form may be a part): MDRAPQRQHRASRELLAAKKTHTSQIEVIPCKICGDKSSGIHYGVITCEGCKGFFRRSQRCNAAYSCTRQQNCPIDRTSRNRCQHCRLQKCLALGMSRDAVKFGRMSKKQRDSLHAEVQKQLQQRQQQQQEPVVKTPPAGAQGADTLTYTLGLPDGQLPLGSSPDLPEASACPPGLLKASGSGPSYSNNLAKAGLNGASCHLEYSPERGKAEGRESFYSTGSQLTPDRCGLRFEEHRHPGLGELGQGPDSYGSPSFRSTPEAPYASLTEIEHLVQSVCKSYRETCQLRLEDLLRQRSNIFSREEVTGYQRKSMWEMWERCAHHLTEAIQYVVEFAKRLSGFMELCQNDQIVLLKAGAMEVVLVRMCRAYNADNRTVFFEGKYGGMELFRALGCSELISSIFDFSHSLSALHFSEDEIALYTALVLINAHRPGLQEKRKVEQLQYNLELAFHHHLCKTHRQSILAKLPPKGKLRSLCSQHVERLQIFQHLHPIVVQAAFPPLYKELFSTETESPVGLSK
human Retinoic Acid Receptor beta (RARb), RARB (gene 5915), sequence (P10826 whole entry, looked up): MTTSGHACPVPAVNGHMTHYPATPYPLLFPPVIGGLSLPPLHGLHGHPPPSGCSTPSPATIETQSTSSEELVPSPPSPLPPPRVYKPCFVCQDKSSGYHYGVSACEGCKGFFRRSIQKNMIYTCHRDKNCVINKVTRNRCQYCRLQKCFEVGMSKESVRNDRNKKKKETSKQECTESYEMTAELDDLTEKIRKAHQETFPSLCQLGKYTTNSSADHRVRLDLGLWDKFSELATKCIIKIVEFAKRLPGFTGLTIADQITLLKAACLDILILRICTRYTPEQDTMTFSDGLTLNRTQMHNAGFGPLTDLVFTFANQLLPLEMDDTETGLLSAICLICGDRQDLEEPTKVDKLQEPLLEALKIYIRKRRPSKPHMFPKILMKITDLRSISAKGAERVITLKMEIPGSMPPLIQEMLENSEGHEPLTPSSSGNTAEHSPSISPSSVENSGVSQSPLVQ
human Retinoic Acid Receptor gamma (RARg), RARG (gene 5916), sequence (P13631 whole entry, looked up, the tested form may be a part): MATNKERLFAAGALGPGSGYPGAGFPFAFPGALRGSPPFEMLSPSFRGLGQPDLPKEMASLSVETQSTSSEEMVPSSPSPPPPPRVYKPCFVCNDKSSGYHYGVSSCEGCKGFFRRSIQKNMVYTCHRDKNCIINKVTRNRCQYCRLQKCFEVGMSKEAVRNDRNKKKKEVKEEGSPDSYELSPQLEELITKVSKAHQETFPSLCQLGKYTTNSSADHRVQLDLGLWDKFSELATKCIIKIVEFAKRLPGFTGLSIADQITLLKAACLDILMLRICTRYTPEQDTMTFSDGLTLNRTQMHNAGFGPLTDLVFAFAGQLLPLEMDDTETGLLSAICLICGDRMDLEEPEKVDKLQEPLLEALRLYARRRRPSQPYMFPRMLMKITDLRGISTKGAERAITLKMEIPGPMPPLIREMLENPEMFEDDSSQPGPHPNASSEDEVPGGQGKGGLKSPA

CCSC(=O)N(CC(C)C)CC(C)C
inactive: [1] | [2] | [3] | [4] | [5] | [6] | [7] | [8] | [9] | [10] | [11] | [12]

COC(=O)c1ccccc1S(=O)(=O)NC(=O)Nc1nc(OC(F)F)cc(OC(F)F)n1
inactive: [1] | [2] | [13] | [3] | [5] | [14] | [10] | [11] | [12]

COC(=O)c1ccc(I)cc1S(=O)(=O)NC(=O)Nc1nc(C)nc(OC)n1
inactive: [1] | [2] | [15] | [3] | [5] | [6] | [10] | [11] | [12]

COc1nc(C)nc(NC(=O)NS(=O)(=O)c2ccccc2OCCCl)n1
active: [16] 40 µM
inactive: [1] | [2] | [13] | [3] | [5] | [6] | [16] | [14] | [8] | [9] | [10] | [11] | [12]

O=C(c1ccccc1)C1CCCCC1
inactive: [1] | [2] | [13] | [3] | [4] | [5] | [16] | [14] | [8] | [9] | [17] | [10] | [11] | [18] | [12]
active: [16] 29.1 µM and 8.99 µM and 19.7 µM | [9] 121 µM and 57 µM and 100 µM

CCCCCOC(=O)COc1cc(N2C(=O)C3=C(CCCC3)C2=O)c(F)cc1Cl
active: [1] 26.5 µM | [5] 14.3 µM
inactive: [2] | [15] | [3] | [4] | [19] | [6] | [16] | [20] | [7] | [8] | [9] | [10] | [11] | [12]

COCCO
inactive: [1] | [2] | [15] | [3] | [4] | [19] | [5] | [16] | [14] | [20] | [7] | [8] | [9] | [10] | [11] | [18] | [12]

Oc1ccc(C(c2ccc(O)cc2)C(Cl)(Cl)Cl)cc1
inactive: [15] | [6] | [16] | [20] | [7] | [9] | [17]
active: [1] 30.3 µM | [2] 31.4 µM | [3] 27.6 µM | [5] 19.8 µM | [10] 27.3 µM | [11] 31.5 µM | [12] 14.6 µM
